Assay outcomes as filed in PubChem.
Compounds with a hit are over-represented: about 1.7% of the library has one in this group of screens.
m5-HT2A agonist: activates the mouse 5-HT2A serotonin receptor | CHO-K1 mHTR2A beta-arrestin complementation, luminescence; percent of 30 µM serotonin response | 0.66% of 360,000 active | activation, % at 7.6 µM;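 active = activation above a run cutoff, the mean activation of all tested compounds plus 3 SD, cut at about 14% in these data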;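 also: 0% = plate median of compound wells and 100% = 30 µM serotonin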
Target sequence (P35363 whole entry, looked up): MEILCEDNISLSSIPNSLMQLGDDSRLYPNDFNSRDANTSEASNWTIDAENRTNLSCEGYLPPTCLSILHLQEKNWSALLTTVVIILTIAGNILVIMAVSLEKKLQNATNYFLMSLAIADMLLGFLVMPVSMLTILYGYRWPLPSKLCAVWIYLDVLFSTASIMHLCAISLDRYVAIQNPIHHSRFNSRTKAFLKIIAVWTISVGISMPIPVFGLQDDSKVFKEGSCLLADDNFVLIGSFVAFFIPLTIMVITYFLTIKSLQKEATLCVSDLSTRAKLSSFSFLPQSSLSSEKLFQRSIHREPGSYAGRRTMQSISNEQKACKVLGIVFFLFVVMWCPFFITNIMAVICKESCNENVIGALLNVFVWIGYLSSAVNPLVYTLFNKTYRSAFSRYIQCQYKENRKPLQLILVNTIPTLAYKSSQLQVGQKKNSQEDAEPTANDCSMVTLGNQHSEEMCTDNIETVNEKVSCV
LANA-H2A inh: blocks KSHV LANA binding to histone H2A/H2B; Q9QR71; cell-free LANA-H2A/H2B peptide, fluorescence polarization; inhibition, % (no concentration beside the values); 0.6% of 320,000 active; in the data active = inhibition mostly above about 10%, no sharp cut-off; inactive = mostly below about 6.7%
Fh CTSL1 inh: counter-screen for PFM18AAP inhibitors: inhibitors of F. hepatica cathepsin L1 | inhibition, % at 5.96 µM | recombinant F. hepatica cathepsin L1, Z-Leu-Arg-MCA fluorescence | 0.49% of 300,000 active;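 active = inhibition above the mean of all tested compounds plus 3 SD, set per screening campaign, cut at about 17% in these data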;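 also: 0% = plate median of test compound wells and 100% = 1 µM Z-Phe-Ala-diazomethylketone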
HDAC3 inhib: blocks human histone deacetylase 3; recombinant HDAC3, fluorogenic peptide/trypsin coupled, fluorescence; 0.15% of 320,000 active; inhibition, % at 8.3 µM; AID 2718; in the data active = inhibition above about 26%, passing the limit was not always enough; inconclusive = no clear call, values can overlap the other calls
* hit, by the source's call; ? = inconclusive; nt = no result shown; + = active, no number.

SMILES	m5-HT2A agonist	LANA-H2A inh	Fh CTSL1 inh	HDAC3 inhib
CC1CCN(C(=O)CSCC(=O)Nc2nc(-c3cccs3)cs2)CC1	-3	-4	-1	2
CC(C)[C@H](NC(=O)OC(C)(C)C)c1nnc(SCC(=O)Nc2ccc(Br)cc2)o1	7	-1	1	8
CCNC(=O)NC(=O)CSc1ccc(S(=O)(=O)N2CCCCC2)cn1	2	-10	nt	-1
CCOc1ccc(OCCC(=O)OCC(=O)N2CCN(S(=O)(=O)c3ccc(C)cc3C)CC2)cc1	-5	nt	nt	nt
Nc1nc(N)c(N=O)c(OCC2CCCCC2)n1	0	0	104*	9
Cc1cc(C)c(SSc2nnnn2-c2ccccc2)c(C)c1	10	nt	nt	nt
COc1ccc2c3c(cccc13)C(=O)CC2	-2	+	nt	2
O=[N+]([O-])c1ccc(/C=N\NS(=O)(=O)c2ccc(F)cc2)o1	4	4	20*	3
O=C1c2ccccc2S(=O)(=O)c2cc(C(=O)N3CCN(c4ccc(Cl)cn4)CC3)ccc21	-1	-1	17*	-4
O=C(Nc1ccccc1)C1=C(O)CC(c2ccoc2)CC1=Nc1ccccc1 (configuration not stated)	1	2	22*	7
CCCN(CCC)C(=O)CC(c1ccccc1)c1ccco1 (configuration not stated)	-2	-11	41*	-2
O=C(NC1CCCN(Cc2ccc(Cl)cc2)C1)c1c(F)ccc(F)c1F (configuration not stated)	2	-3	64*	-7
CCOc1ccc2oc(C(=O)OCC(=O)N3CCCC(C)C3)c(C)c2c1 (configuration not stated)	3	-1	nt	-23
S=C(NCc1cccs1)Nc1cc(Cl)cc(Cl)c1	-1	21*	-3	-3
Cc1ccc2occ(/C=N/NC(=O)c3ccc(O)cc3)c(=O)c2c1	1	1	nt	82*
O=C(Nc1cccc([N+](=O)[O-])c1)Nc1cnccn1	-5	-3	0	13
CCN1CCc2c(C#N)c(N3CCCCC3)nc(N3CCOCC3)c2C1	-3	-3	18*	-13
O=C([C@@H]1CCCN1C(=O)c1cccs1)N1CCN(S(=O)(=O)c2cccc(F)c2)CC1	0	11*	nt	5
COC(=O)C1(C(=O)OC)c2ccccc2CN(S(=O)(=O)c2ccc(C)cc2)C1CC(C)=O (configuration not stated)	2	nt	nt	nt
CC1(C)C2CCC1(C)C(OCC[N+](C)(C)CC(=O)OC1CCCCC1)C2 (configuration not stated)	7	27*	3	3
COc1ccc(Nc2nc(C(=O)N3CCc4ccccc4C3)cs2)cc1	-4	19*	9	4
c1ccc(-c2c(-c3ccccc3)n(Cc3ccco3)c3ncnc(NCCCn4ccnc4)c23)cc1	1	2	4	-9
CCC1CCCCN1CCCNC(=O)C1CC(=O)N(CCc2ccccc2)C1 (configuration not stated)	-3	0	28*	-1
CC(=O)N1c2ccccc2C(=O)C1N1CCCCC1 (configuration not stated)	-1	1	21*	-1
CCOC(=O)C1(C)CCCCCN1C(=O)c1snnc1C (configuration not stated)	9	nt	nt	nt
SMILES	m5-HT2A agonist	LANA-H2A inh	Fh CTSL1 inh	HDAC3 inhib
O=C(N/N=C/c1cccs1)c1cc(-c2cccc3ccccc23)n[nH]1	0	17*	-3	6
Nc1nc(N)c(Cc2ccc(Cl)cc2Cl)c(N)n1	-1	32*	-2	2
CC1CCCC(C)N1CC(O)COCC1COc2ccccc2O1 (configuration not stated)	0	-3	-2	0
OC(CN1c2ccccc2Sc2ccccc21)Cn1nnc2ccccc21 (configuration not stated)	4	0	17*	-2
Cc1cc(O)c(C(=O)/C=C/c2cccc([N+](=O)[O-])c2)c(=O)o1	-5	16*	-2	-6
CCOC(=O)c1cnc2nc(NCc3ccc(OC)c(OC)c3)[nH]n2c1=O	0	8	20*	-1
CCOC(=O)C1C(=O)CC(C)(O)C(C(=O)OCC)C1/C=C/c1ccccc1 (configuration not stated)	1	82*	nt	nt
O=C(Cc1cccc2ccccc12)Nc1ccccc1	-2	0	-5	0
Cc1ccc(N2CCN(CC(O)COc3ccc([N+](=O)[O-])cc3)CC2)cc1 (configuration not stated)	-4	-2	0	-1
Cc1c(NS(=O)(=O)c2ccc(N)cc2)c(=O)n(-c2ccccc2)n1C	7	5	2	1
CC1=C(C(N)=O)C(c2ccc(Cl)cc2)NC(=O)N1 (configuration not stated)	0	-7	-6	-2
CCOc1cc2[nH]c(=S)n(CCCC(=O)NCc3ccccn3)c(=O)c2cc1OCC	-4	-4	4	0
O=S1(=O)N[C@H](Cc2ccccc2)COc2cc(N3CCC[C@@H]3CO)ccc21	1	nt	nt	nt
Clc1ccc(Nc2nc(NCCN3CCOCC3)nc(N3CCOCC3)n2)cc1	-5	-5	18*	2
Cc1noc(/C=C/N(C)C)c1S(=O)(=O)N1CCC(C(=O)Nc2ccc(Cl)cc2)CC1	0	1	-2	3
COc1ccc(S(=O)(=O)N2CCc3ccccc32)cc1[N+](=O)[O-]	-5	2	1	2
COCCn1c(SCC(=O)c2ccc3c(c2)OCCO3)nnc1C(C)C	-1	0	18*	?
NC(=O)C1CCN(C(=S)NC2CC3C=CC2C3)CC1 (configuration not stated)	-2	0	0	nt
CCc1ccccc1NC(=O)CSc1nnc([C@@H](N)Cc2ccccc2)o1	-4	-2	68*	9
Cc1ccsc1C(=O)N1CCC1(C)C(=O)NS(=O)(=O)c1cccc(F)c1 (configuration not stated)	1	nt	nt	nt
CCCCc1ccc(NC(=O)CSCc2cc(=O)[nH][nH]2)cc1	1	0	1	4
C=CCC[C@@H](Cc1ccc(F)cc1)C(=O)OC[C@@H]1CCCN1C(=O)[C@@H](CC=C)CC(=O)N(CCO)Cc1ccccc1	-4	-8	nt	28*
CN(CCCN1c2ccccc2CCc2ccccc21)CC(=O)c1ccc(Cl)cc1	nt	3	-2	1
O=C(Nc1ccccc1)N1CCN(Cc2ccc(Cl)cc2)CC1	-5	-1	3	5
CC(C)C[C@H](N)c1nnc(S(=O)(=O)Cc2cccc(F)c2)o1	-5	5	72*	6
CCN(CCNC(=O)C1CCCN(S(=O)(=O)c2cnc[nH]2)C1)c1ccccc1 (configuration not stated)	6	0	3	0
